From PubChem BioAssay
Activity calls are given as the source filed them.

Columns and labels:
[1] = tested on: PRMT1 (protein arginine N-methyltransferase 1); test: small molecules binding arginine methyltransferase PRMT1 – biochemical, small-molecule microarray, 635 nm fluorescence, primary screen (AID 1088); details: higher = more signal;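 note: binding of Prmt1 protein to compounds spotted on small-molecule microarray slides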
[2] = growth effects on S. cerevisiae YJM789 – YJM789 clinical isolate, OD600, 24 h, basal, primary screen (AID 1089); details: higher = more signal, called active from +8 up or from −8 down;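 note: growth of clinical yeast isolate S. cerevisiae YJM 789 seeded 1000 cells per well; test concentration not given here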
[3] = S. pombe growth modifiers, basal conditions – strain 972, OD600, 24 h, no modulator, primary screen (AID 1090);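 note: basal condition with compound alone and no growth modifier present; test concentration not given here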; details: S. pombe 972 growth, higher = more signal, called active from +8 up or from −8 down
[4] = budding yeast growth modifiers under rapamycin – strain BY4716, OD600, 96 h, primary screen (AID 1091); note: test concentration not given here; details: S. cerevisiae BY4716 + rapamycin, higher = more signal, called active from +8 up or from −8 down
[5] = biological target: Torsin-1A-interacting protein 2 (Homo sapiens) (UniProt Q8NFQ8); test: small molecules binding lysate-expressed LULL1 – cell lysate, human LULL1 lysate, 635/667 nm fluorescence, primary screen (AID 1092); details: small-molecule microarray, hLULL1 lysate binding, 635 nm fluorescence; higher = more signal;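 note: probe is lysate of COS7 cells overexpressing human LULL1; score merges per-feature 667 nm fluorescence with signal-to-noise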
Sequence of Torsin-1A-interacting protein 2 (Homo sapiens) (Q8NFQ8 whole entry, looked up): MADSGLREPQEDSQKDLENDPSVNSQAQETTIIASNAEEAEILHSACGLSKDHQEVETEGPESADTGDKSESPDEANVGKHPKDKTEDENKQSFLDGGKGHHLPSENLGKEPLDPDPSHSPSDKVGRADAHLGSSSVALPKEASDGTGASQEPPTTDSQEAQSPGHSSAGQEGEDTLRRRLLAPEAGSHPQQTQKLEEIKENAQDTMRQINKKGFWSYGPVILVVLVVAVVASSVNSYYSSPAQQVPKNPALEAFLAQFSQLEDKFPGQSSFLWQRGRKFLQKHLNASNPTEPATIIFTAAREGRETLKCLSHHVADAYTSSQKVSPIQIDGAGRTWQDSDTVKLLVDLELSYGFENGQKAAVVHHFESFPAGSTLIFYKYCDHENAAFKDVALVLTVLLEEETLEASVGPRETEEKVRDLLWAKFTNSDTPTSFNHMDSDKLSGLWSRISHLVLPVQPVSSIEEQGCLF

[6] = optical density change of DRC41 E. coli – strain DRC41, OD650, 24 h, E. coli filamentation project, primary screen (AID 1093);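 note: MC1000 strain lacking acrAB efflux and sulA so SOS filamentation is blocked; test concentration not given here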; details: E. coli DRC41 growth, higher = more signal, called active from +8 up or from −8 down
[7] = probe aLefty2 binding to arrayed compounds – biochemical, biotinylated probe, 635/667 nm fluorescence, primary screen (AID 1094); details: small-molecule microarray, higher = more signal;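 note: score merges spot fluorescence near 667 nm with spot signal-to-noise ratio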
[8] = tested on: Noggin (protein binding on small-molecule microarray); test: small molecules binding Noggin protein – biochemical, 635/667 nm fluorescence, primary screen (AID 1095); details: 635 nm fluorescence, higher = more signal;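 note: score merges 667 nm feature fluorescence with signal to noise over triplicate slides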
[9] = biological target: Neurogenic locus notch homolog protein 3 (Homo sapiens) (UniProt Q9UM47); test: small molecules binding NOTCH3 protein – biochemical, 635/667 nm fluorescence, primary screen (AID 1096); details: small-molecule microarray, 635 nm fluorescence, higher = more signal
Sequence of Neurogenic locus notch homolog protein 3 (Homo sapiens) (Q9UM47 whole entry, looked up): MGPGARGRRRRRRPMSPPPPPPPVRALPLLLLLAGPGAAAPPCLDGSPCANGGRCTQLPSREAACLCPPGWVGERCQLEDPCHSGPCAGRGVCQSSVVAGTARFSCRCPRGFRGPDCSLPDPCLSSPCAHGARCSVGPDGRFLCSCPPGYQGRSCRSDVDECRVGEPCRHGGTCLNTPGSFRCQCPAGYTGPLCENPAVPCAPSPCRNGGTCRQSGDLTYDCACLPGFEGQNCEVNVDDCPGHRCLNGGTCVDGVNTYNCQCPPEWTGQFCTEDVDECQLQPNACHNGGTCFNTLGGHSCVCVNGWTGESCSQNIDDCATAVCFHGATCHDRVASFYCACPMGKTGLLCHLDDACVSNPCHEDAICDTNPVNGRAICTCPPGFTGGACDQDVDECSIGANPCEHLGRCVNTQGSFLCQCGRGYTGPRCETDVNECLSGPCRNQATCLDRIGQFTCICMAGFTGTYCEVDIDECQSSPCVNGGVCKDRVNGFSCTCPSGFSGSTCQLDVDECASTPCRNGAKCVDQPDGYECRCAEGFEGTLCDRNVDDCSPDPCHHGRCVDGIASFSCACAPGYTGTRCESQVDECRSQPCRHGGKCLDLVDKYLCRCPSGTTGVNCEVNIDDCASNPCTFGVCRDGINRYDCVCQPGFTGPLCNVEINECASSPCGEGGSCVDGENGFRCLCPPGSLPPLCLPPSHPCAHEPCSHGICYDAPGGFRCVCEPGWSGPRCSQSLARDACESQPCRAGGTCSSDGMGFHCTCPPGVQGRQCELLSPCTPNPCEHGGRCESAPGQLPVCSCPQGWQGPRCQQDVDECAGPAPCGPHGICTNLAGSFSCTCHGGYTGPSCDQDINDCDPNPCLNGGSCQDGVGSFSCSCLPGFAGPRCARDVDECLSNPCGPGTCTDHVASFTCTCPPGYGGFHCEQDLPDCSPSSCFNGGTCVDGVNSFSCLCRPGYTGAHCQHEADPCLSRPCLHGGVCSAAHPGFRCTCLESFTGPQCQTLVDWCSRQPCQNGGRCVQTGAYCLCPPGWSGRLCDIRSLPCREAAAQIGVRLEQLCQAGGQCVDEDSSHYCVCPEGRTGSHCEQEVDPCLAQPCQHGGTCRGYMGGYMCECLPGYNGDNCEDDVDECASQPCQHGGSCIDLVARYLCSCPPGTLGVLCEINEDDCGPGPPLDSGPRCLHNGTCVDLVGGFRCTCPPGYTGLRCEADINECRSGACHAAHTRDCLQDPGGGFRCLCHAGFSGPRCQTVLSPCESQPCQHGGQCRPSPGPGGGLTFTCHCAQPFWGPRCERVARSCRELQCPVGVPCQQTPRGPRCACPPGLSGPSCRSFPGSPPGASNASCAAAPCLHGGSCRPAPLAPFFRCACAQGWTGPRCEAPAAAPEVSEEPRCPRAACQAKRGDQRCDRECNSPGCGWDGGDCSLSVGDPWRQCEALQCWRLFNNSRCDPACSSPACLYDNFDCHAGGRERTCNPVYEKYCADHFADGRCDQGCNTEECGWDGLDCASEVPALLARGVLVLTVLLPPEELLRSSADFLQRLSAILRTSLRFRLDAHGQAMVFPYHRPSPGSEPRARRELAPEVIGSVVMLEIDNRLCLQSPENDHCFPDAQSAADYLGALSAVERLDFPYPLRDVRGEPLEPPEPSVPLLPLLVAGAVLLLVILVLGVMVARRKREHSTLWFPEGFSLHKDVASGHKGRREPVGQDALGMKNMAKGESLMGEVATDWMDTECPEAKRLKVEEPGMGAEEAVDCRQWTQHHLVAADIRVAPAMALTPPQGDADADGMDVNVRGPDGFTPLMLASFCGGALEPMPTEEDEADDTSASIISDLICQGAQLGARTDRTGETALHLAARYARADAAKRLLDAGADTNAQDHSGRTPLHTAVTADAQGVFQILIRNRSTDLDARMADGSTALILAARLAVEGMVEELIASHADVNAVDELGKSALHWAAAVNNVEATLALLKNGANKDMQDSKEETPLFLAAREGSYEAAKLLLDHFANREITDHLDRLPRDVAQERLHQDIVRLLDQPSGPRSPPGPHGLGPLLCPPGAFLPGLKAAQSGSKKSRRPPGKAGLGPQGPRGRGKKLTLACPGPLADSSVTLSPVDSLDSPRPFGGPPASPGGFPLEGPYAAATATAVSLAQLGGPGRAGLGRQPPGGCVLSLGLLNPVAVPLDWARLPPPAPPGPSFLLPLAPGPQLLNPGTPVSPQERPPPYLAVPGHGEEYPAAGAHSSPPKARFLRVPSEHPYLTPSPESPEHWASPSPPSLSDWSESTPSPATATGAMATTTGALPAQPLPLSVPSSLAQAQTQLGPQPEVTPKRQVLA

[10] = probe aEGFR binding to arrayed compounds – biochemical, biotinylated probe, 635/667 nm fluorescence, primary screen (AID 1097); details: small-molecule microarray, higher = more signal;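 note: probe is a biotinylated anti-EGFR antibody binding compounds printed on slides; score combines fluorescence near 667 nm and signal to noise of each spot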
[11] = tested on: Plasmodium falciparum Sir2 (PF13_0152, Sir2A); test: Plasmodium falciparum Sir2A binding compounds – biochemical, small-molecule microarray, 635 nm fluorescence, primary screen (AID 1098); details: fluorescence 635 nm, higher = more signal;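 note: score merges spot fluorescence intensity with its signal-to-noise ratio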
[12] = probe aDKK1 binding to arrayed compounds – biochemical, biotinylated probe, 635/667 nm fluorescence, primary screen (AID 1099); details: small-molecule microarray, higher = more signal;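 note: score merges 667nm spot fluorescence with signal to noise across triplicate slides; reference of the scale not given here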
[13] = probe aCHRDL2 binding to arrayed compounds – biochemical, biotinylated probe, 635/667 nm fluorescence, primary screen (AID 1100); details: small-molecule microarray, higher = more signal
[14] = change in splice reporter luminescence, either direction, cell-based, HEK293, spliceosome inhibition project, primary screen (AID 1101); details: HEK293 splicing luciferase reporter, 24 h, higher = more signal, called active from +8 up or from −8 down;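 note: HEK293 cells carrying a splicing-competent luciferase reporter gene; test concentration not given here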
[15] = biological target: Fibroblast growth factor 10 (Homo sapiens) (UniProt O15520); test: compounds binding fibroblast growth factor 10 – biochemical, small-molecule microarray, 635 nm fluorescence, primary screen (AID 1102); details: FGF10 binding, fluorescence 635 nm, higher = more signal
Sequence of Fibroblast growth factor 10 (Homo sapiens) (O15520 whole entry, looked up): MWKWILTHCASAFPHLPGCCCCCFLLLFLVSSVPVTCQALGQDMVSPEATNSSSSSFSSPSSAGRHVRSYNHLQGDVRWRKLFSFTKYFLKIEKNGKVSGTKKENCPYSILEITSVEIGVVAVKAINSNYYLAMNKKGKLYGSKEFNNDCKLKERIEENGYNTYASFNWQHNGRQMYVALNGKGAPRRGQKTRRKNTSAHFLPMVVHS

[16] = tested on: glycogen synthase kinase-3 (GSK3A per assay name; protocol says GSK3B); test: compounds binding glycogen synthase kinase-3 – biochemical, small-molecule microarray, 635 nm fluorescence, GSK3A, primary screen (AID 1103); details: fluorescence 635 nm, higher = more signal; note: the record names both GSK3A and GSK3B
[17] = biological target: Epidermal growth factor receptor (Homo sapiens) (UniProt P00533); test: compounds binding epidermal growth factor receptor – biochemical, small-molecule microarray, 635 nm fluorescence, primary screen (AID 1104); details: EGFR binding, higher = more signal;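 note: score merges 667 nm emission intensity with spot signal to noise over triplicate slides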
Sequence of Epidermal growth factor receptor (Homo sapiens) (P00533 whole entry, looked up): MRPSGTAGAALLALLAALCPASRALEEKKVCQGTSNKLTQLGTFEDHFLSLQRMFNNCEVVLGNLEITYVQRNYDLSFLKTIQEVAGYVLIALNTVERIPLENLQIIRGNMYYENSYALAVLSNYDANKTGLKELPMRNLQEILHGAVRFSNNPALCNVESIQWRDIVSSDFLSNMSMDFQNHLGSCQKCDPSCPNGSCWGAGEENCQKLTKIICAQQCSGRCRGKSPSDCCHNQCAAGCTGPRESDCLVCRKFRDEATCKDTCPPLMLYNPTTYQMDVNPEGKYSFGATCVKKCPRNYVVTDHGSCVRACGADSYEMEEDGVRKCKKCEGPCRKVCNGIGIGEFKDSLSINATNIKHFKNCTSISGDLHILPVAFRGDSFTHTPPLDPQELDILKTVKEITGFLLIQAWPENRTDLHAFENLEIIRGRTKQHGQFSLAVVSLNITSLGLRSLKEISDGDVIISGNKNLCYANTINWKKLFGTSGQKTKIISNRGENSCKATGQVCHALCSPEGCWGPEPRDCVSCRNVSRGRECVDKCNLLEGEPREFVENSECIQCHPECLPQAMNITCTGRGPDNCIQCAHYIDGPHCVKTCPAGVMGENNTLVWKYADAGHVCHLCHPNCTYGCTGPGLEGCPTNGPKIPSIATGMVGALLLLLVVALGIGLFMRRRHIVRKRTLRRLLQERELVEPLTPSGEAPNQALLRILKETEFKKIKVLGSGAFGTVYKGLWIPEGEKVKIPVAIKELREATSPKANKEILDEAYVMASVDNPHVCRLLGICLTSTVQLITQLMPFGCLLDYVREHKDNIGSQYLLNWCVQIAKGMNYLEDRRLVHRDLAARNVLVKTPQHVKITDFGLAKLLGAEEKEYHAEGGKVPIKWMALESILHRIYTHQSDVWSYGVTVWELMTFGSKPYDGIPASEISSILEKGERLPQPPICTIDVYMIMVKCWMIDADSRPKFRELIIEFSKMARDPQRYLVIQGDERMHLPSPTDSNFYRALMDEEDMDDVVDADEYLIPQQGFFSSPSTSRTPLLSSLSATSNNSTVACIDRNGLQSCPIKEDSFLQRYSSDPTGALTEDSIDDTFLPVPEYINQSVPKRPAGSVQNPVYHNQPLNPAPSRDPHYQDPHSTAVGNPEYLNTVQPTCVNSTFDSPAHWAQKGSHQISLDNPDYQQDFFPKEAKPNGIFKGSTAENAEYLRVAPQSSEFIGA

[18] = biological target: Follistatin-related protein 3 (Homo sapiens) (UniProt O95633); test: compounds binding follistatin-related protein 3 – biochemical, small-molecule microarray, 635 nm fluorescence, primary screen (AID 1105); details: FSTL3 binding, higher = more signal;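 note: score merges emission near 667 nm and signal to noise per printed spot across three slides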
Sequence of Follistatin-related protein 3 (Homo sapiens) (O95633 whole entry, looked up): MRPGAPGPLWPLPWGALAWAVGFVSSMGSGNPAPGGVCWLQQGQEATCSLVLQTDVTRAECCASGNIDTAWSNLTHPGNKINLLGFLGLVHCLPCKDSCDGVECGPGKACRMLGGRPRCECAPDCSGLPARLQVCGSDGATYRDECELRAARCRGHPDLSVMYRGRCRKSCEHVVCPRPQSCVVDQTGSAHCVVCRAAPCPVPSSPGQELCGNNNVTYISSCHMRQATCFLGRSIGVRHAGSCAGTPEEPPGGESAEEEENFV

[19] = biological target: Dickkopf-related protein 1 (Homo sapiens) (UniProt O94907); test: small molecules binding DKK1 protein – biochemical, small-molecule microarray, 635 nm fluorescence scan, primary screen (AID 1106); details: higher = more signal;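 note: score merges emission near 667 nm with signal to noise over three replicate slides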
Sequence of Dickkopf-related protein 1 (Homo sapiens) (O94907 whole entry, looked up): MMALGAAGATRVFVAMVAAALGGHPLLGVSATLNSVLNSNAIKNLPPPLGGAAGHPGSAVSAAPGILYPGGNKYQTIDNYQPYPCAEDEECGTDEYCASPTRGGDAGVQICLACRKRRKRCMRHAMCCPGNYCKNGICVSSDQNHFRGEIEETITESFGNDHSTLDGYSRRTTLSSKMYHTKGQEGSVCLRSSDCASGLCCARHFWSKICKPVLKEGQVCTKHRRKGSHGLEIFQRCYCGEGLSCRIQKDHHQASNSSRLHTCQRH

[20] = tested on: Inhibin beta A chain (activin A); test: small molecules binding activin A – biochemical, small-molecule microarray, 635 nm fluorescence scan, primary screen (AID 1107); details: INHBA, higher = more signal;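 note: mouse activin A protein probed at 4.33 µg/mL on printed slides; score merges bound-protein fluorescence near 667 nm with spot signal-to-noise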

Structure (SMILES) | composite z-score [1] | z-score [2] | z-score [3] | z-score [4] | composite z-score [5] | z-score [6] | composite z-score [7] | composite z-score [8] | composite z-score [9] | composite z-score [10] | composite z-score [11] | composite z-score [12] | composite z-score [13] | z-score [14] | composite z-score [15] | composite z-score [16] | composite z-score [17] | composite z-score [18] | composite z-score [19] | composite z-score [20]
CCOC(=O)C[C@H]1[C@H](OC(=O)c2ccc(C(=O)c3ccccc3)cc2)[C@@H](NC(=O)CC(C)C)c2cc(OCCCO)ccc2N1C(=O)Cc1ccc(OC)cc1 | 0.451 | 0.247 (inactive) | 0.22 (inactive) | 0.265 (inactive) | 0.663 | -0.113 (inactive) | 0.0351 | -0.114 | 0.477 | -0.0585 | 0.0092 | 0.393 | 0.671 | -0.441 (inactive) | 0.197 | 0.231 | -0.204 | 0.261 | 0.276 | 0.829
COc1ccc(C(O)C2C=CC3C(=O)N(c4ccccc4)C(=O)C3N2Nc2ccc(C(C)C)cc2)c2ccccc12 (stereo not given) | 1.56 | 0.254 (inactive) | 0.227 (inactive) | -0.519 (inactive) | 3.61 | -1.08 (inactive) | 0.204 | 0.0754 | 1.07 | -0.0019 | 1.6 | 0.661 | 0.942 | 0.48 (inactive) | 0.839 | 1.29 | 0.0751 | 1.04 | -0.0879 | 0.87
COc1ccc([Si](C)(C)[C@@H]2[C@@H](CCn3cc([C@H](O)c4ccccc4)nn3)O[C@]3(C(=O)N(Cc4cccc(N5C(=O)c6cccc7cccc5c67)c4)c4ccccc43)[C@H]2C)cc1 | 0.645 | 0.738 (inactive) | 1.21 (inactive) | 2.54 (inactive) | 0.98 | -0.143 (inactive) | -0.139 | -0.319 | -0.048 | -0.182 | -0.225 | -0.0463 | 0.575 | 1.41 (inactive) | -0.365 | -0.83 | -1.32 | -0.607 | -1.02 | -0.317
Cc1ccccc1C(O)C1C=CC2C(=O)NC(=O)C2N1Nc1ccc(Cl)cc1Cl (stereo not given) | 0.528 | -2.09 (inactive) | -2.81 (inactive) | 0.797 (inactive) | 2.27 | -1.24 (inactive) | 0.106 | 0.287 | 0.765 | -0.125 | 1.21 | 0.629 | 0.751 | 0.812 (inactive) | 0.904 | 0.332 | 0.207 | 0.511 | 0.0925 | 1.18
CC1CC/C=C\[C@H]2OC34C=CCN(CCN5CCOCC5)C(=O)[C@H]3N(C(C)CO)C(=O)[C@@H]4C2C(=O)O1 (stereo not given in full) | 0.564 | 0.194 (inactive) | -0.365 (inactive) | 0.0614 (inactive) | 3.36 | -0.476 (inactive) | -0.161 | 0.223 | 0.21 | -0.156 | 0.489 | -0.356 | -0.415 | 1.02 (inactive) | -0.42 | -0.42 | -0.599 | -0.214 | -0.0076 | 1.14
CN(C)C(=O)[C@@]1(CCC(=O)OC(C)(C)C)N=C(c2ccc(OCCCO)cc2)O[C@H]1c1ccccc1CN=[N+]=[N-] | 1.51 | -0.142 (inactive) | 0.245 (inactive) | -1.11 (inactive) | 3.83 | 0.488 (inactive) | 0.047 | 0.968 | 0.599 | -0.0238 | 1.6 | 0.473 | 0.724 | 0.277 (inactive) | 0.965 | -0.416 | -0.341 | 0.442 | -0.695 | -0.0415
COC(=O)C(CC#Cc1ccc2c(c1)[C@]1(C(=O)N2)[C@H](c2ccc(O)cc2)N2[C@H](c3ccccc3)[C@H](c3ccccc3)OC(=O)[C@H]2[C@@H]1C(=O)N1CCCCCCC1)C(=O)OC | 1.53 | -1.87 (inactive) | -1.29 (inactive) | -0.939 (inactive) | 4.02 | 0.88 (inactive) | 1.5 | 1.91 | 1.14 | 0.804 | 1.48 | 2.23 | 1.22 | -0.83 (inactive) | 0.869 | 1.32 | 0.765 | 1.54 | 1.22 | 1.77
[N-]=[N+]=Nc1ccccc1C[C@@]1(C(=O)O)N=C(c2ccc(OCCCO)cc2)O[C@@H]1c1ccccc1N=[N+]=[N-] | 1.39 | -1.05 (inactive) | -0.613 (inactive) | -1.67 (inactive) | 3.04 | -0.679 (inactive) | 0.255 | -0.414 | 1.09 | 0.0998 | 1.46 | 1.16 | 1.32 | -0.469 (inactive) | 0.285 | 1.11 | -0.383 | 0.626 | -0.435 | 1.29
COCCOC(=O)N1C(=O)[C@@]2(c3ccccc31)[C@H](c1ccccc1OCCO)N1[C@H](c3ccccc3)[C@H](c3ccccc3)OC(=O)[C@H]1[C@@H]2C(N)=O | 1.56 | 1.83 (inactive) | 1.54 (inactive) | 3.59 (inactive) | 2.89 | 0.0834 (inactive) | 0.198 | 0.463 | 1.08 | 0.0258 | 1.28 | 0.701 | 0.74 | -2.08 (inactive) | 1.2 | 1.25 | 0.888 | 1.43 | 1.16 | 0.186
CO[C@H]1O[C@H](CO)[C@@H](OC(=O)Nc2cccc(F)c2)[C@H](OC(=O)Nc2ccccc2-c2ccccc2)[C@H]1OC(=O)Nc1ccccc1-c1ccccc1 | 1.54 | -0.455 (inactive) | 2.19 (inactive) | 1.39 (inactive) | 3.08 | -0.158 (inactive) | 0.0361 | 0.928 | 1.06 | -0.0225 | 1.26 | 0.255 | 0.735 | 4.28 (inactive) | 1.46 | 1.33 | 0.321 | 1.3 | 0.585 | 0.664
C=C(COC)C(=O)CC[C@H](OC(=O)c1cccnc1)c1ccc(CO)o1 | 1.33 | -1.26 (inactive) | -0.292 (inactive) | -0.35 (inactive) | 0.103 | -0.252 (inactive) | -0.132 | 1.1 | 1.02 | -0.0313 | 1.44 | -0.424 | -0.686 | 0.591 (inactive) | 0.905 | 0.596 | 0.393 | 1.3 | 1.42 | 0.488
